The campaign covered roughly 1,000 compounds. About 230 (23%) were called active. Roughly 1% stayed inconclusive and do not appear here. The list shows a part of the results. Potency and affinity values are given separately. Values without a mark were called inactive. The rule behind the calls is not given here.

The target of the experiment is Long-chain-fatty-acid--AMP ligase FadD28 (Mycobacterium tuberculosis (strain ATCC 25618 / H37Rv)) (UniProt P9WQ59). Description: inhibitors of FadD28 bisubstrate probe binding, dose response, biochemical, fluorescence polarization, cherry-pick (AID 624273). Particulars: series mostly up to 50 µM; activity change, negative = inhibition: at the top concentration. On the technique in general: Fluorescence polarisation rises when a labelled molecule tumbles more slowly, as on binding a larger partner.
Sequence of Long-chain-fatty-acid--AMP ligase FadD28 (Mycobacterium tuberculosis (strain ATCC 25618 / H37Rv)) (P9WQ59 whole entry, looked up): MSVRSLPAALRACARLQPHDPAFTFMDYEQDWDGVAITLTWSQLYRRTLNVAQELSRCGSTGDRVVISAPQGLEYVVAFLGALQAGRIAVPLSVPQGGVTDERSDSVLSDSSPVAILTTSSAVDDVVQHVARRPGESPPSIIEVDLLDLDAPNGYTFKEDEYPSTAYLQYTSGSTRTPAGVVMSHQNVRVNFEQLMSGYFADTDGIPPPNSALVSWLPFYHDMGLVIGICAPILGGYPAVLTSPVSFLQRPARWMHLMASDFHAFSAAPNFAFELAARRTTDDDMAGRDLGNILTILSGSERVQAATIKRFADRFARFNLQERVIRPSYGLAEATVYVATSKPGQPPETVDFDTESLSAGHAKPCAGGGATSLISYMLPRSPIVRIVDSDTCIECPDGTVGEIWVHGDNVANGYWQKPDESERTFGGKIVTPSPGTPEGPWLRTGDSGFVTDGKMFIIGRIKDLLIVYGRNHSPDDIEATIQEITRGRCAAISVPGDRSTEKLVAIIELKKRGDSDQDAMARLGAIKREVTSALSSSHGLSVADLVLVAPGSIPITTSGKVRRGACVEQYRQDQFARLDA
As to `CCOC(OCC)c1nc(N)[nH]c(=O)c1CCCCc1ccccc1`, the “activity change, negative = inhibition” value was -1.57%.

As for `Cn1c(=O)c2c(ncn2CC(=O)N/N=C/c2ccc(Br)s2)n(C)c1=O`, the “activity change, negative = inhibition” value was 1.7%.

In the case of `COc1ccc(NC(=O)Nc2c(O)ccc3ccccc23)cc1`, the “activity change, negative = inhibition” value is -0.573%.

For `CCN(CC)S(=O)(=O)c1ccc(NC(=O)COC(=O)c2cc(S(=O)(=O)Nc3ccc(OC)cc3)ccc2O)cc1`, the “activity change, negative = inhibition” value is 0.508%.

Regarding `Cc1[nH]n(-c2ccccc2)c(=O)c1N=Nc1c(Cl)cccc1Cl`, the “activity change, negative = inhibition” value was -38.3%.

`Cc1ccc(-n2cc(CNC(C)Cn3cncn3)c(-c3ccc(F)cc3)n2)cc1` (configuration not stated): the “activity change, negative = inhibition” value is 1.98%.

With `Cc1cccc(CN2C(=O)N/C(=C/c3cc(C)n(-c4cc(C)ccn4)c3C)C2=O)c1`, the “activity change, negative = inhibition” value was -9.35%.

For the compound `O=C(O)CCC(=O)NC1CCCCC1`, the “activity change, negative = inhibition” value is -7.09%.

On to `COc1ccc(NC(=O)CSc2n[nH]c(-c3ccco3)n2)cc1`, for which the “activity change, negative = inhibition” value is -9.4%.

Regarding `O=C1C(=O)c2cccnc2-c2ncccc21`, the “activity change, negative = inhibition” value is 1.68%.

As for `CC(=O)C1C(c2cccc([N+](=O)[O-])c2)C2C(C)=NN=C2CC1(C)O` (configuration not stated), the “activity change, negative = inhibition” value is -4.31%.

Regarding `COc1ccc(N2CCN(S(=O)(=O)c3ccc(-c4cc(C)no4)s3)CC2)cc1`, the “activity change, negative = inhibition” value is -3.6%.

Regarding `COc1ccc(/C=N/N(Cc2ccccc2)c2ccccc2)cc1O`, the “activity change, negative = inhibition” value was -11.5%.

Regarding `Cc1ccc(S(=O)(=O)N2CCC(C(=O)NCCCN3CCOCC3)CC2)cc1C`, the “activity change, negative = inhibition” value is -6.5%.

`COc1cc(/C=C2\SC(=S)N(NC(=O)c3ccc(O)cc3)C2=O)ccc1O`: the “activity change, negative = inhibition” value was 2.07%.

Regarding `C=CCn1c(-c2cccn(Cc3ccc(Cl)cc3)c2=O)n[nH]c1=S`, the “activity change, negative = inhibition” value is -6.45%.

In the case of `O=C(O)c1ccc(N2CC3CC(C2)c2cccc(=O)n2C3)c(NS(=O)(=O)c2cccc(C(F)(F)F)c2)c1` (configuration not stated), the “activity change, negative = inhibition” value is -1.38%.

In the case of `CN(C(=O)c1ccc(NC(=O)Cc2cccc(NC(=O)C3CCCN(C(=O)c4ccccc4)C3)c2)cc1)C1CC1` (configuration not stated), the “activity change, negative = inhibition” value is -1.13%.

For `COc1ccc(N2CCN(C(CNC(=O)COc3ccccc3)c3ccco3)CC2)cc1` (configuration not stated), the “activity change, negative = inhibition” value is -5.99%.

For the compound `O=C(c1ccc(=O)[nH]n1)N1CCN(S(=O)(=O)c2cccc(F)c2)CC1`, the “activity change, negative = inhibition” value was -3.38%.

As to `O=C(N/C(=C/c1ccc(Br)cc1)C(=O)N1CCCC1)c1ccccc1F`, the “activity change, negative = inhibition” value is 0.325%.

In the case of `FC(F)(F)c1cnc(C(c2ccccn2)c2ncn[nH]2)c(Cl)c1` (configuration not stated), the “activity change, negative = inhibition” value was -1.87%.

In the case of `COc1cc2c3c(c1)/C(=C1/SC(NC(C)=O)=NC1=O)C(=O)N3C(C)(C)C=C2C`, the “activity change, negative = inhibition” value is -7.72%.

Regarding `Cc1ccc(NC(=O)C2CC(=O)N(c3ccc4c5c(cccc35)CC4)C2)cc1` (configuration not stated), the “activity change, negative = inhibition” value is -3.61%.

For `CCc1ccc(CN(C)Cc2nc(Cc3cccc(C(F)(F)F)c3)no2)nc1`, the “activity change, negative = inhibition” value is -6.49%.

On to `CCn1c(C)c(C)c2cc(C(=O)N3CCCC3)ccc21`, for which the “activity change, negative = inhibition” value is -7.83%.

On to `COc1ccc(C(=O)NCC(=O)OCC(=O)NCc2cccs2)cc1`, for which the “activity change, negative = inhibition” value is -4.01%.

As for `CCc1ccccc1OCC(=O)Nc1ccc(S(N)(=O)=O)cc1`, the “activity change, negative = inhibition” value was -6.55%.

For `Cn1cc(S(=O)(=O)N2CCCC2)cc1C(=O)NCCc1ccccc1`, the “activity change, negative = inhibition” value was -3.16%.

With `COc1ccc(CSCC(=O)Nc2ccc(S(=O)(=O)N3CCCCCC3)cc2)cc1`, the “activity change, negative = inhibition” value is -11.3%.

For `COc1cccc(OC)c1OCCN(C)C`, the “activity change, negative = inhibition” value was -5.82%.

As to `COc1cccc(CCNCc2ccc(SC)cc2)c1`, the “activity change, negative = inhibition” value was -2.97%.

In the case of `O=C(NCc1cccnc1)c1cc(-c2ccccc2)on1`, the “activity change, negative = inhibition” value is -4.29%.

As to `Cc1cccc2sc(NNC(=O)c3ccc(S(=O)(=O)N4CCCC(C)C4)cc3)nc12` (configuration not stated), the “activity change, negative = inhibition” value was -12.8%.

For `CCOc1ccc(S(=O)(=O)N2CCN(C(=S)NCC3CCCO3)CC2)cc1` (configuration not stated), the “activity change, negative = inhibition” value is 0.383%.

As to `CN(C)/C=C/C(=O)c1ccc([N+](=O)[O-])c(CS(=O)(=O)c2ccc(Cl)cc2)c1`, the “activity change, negative = inhibition” value was -7.3%.

In the case of `Cc1cc(C)cc(N(C(=O)C(F)(F)F)C(C(=O)NC2CCCCC2)c2cccs2)c1` (configuration not stated), the “activity change, negative = inhibition” value was -6.68%.

Regarding `CCc1cccc2c(C(=O)CN3C(=O)NC4(CCCCC4)C3=O)c[nH]c12`, the “activity change, negative = inhibition” value is 7.34%.

For the compound `Cc1ccc(C)c(C(=O)CN2C(=O)C(=O)N(C3CCCC3)C2=O)c1`, the “activity change, negative = inhibition” value was -9.13%.

As for `O=c1oc2c(CN3CCOCC3)c(O)c(Cl)cc2c2c1CCCC2`, the “activity change, negative = inhibition” value was -3.73%.

For `CCCCCCCCSc1nnc(CSc2nc3nc(C)cc(C)n3n2)o1`, the “activity change, negative = inhibition” value is -7.29%.

Regarding `CCc1ccccc1Nc1nc(-c2cccnc2)cs1`, the “activity change, negative = inhibition” value was -0.984%.

In the case of `CC1CCCCN1C(=O)CCS(=O)(=O)c1cccc2nonc12` (configuration not stated), the “activity change, negative = inhibition” value is -2.59%.

On to `CSc1ccc(NC(=O)Nc2ccc(C(=O)NCC(=O)O)cc2)cc1`, for which the “activity change, negative = inhibition” value was -4.74%.

For the compound `CCCCCCCCCCCCCCCC(=O)Nc1ccn(C2OC(CO)C(O)C2O)c(=O)n1` (configuration not stated), the “activity change, negative = inhibition” value is -11.5%.

Take `COc1ccc(-c2noc(CNC(=O)c3ccc4c(c3)OCO4)n2)cc1`: the “activity change, negative = inhibition” value was -5.61%.

For `O=[N+]([O-])c1cc(C(F)(F)F)ccc1NCCc1c[nH]c2ccc(O)cc12`, the “activity change, negative = inhibition” value is -25.5%.

`O=C(C(=O)N1CCCCCC1)c1c[nH]c2ccccc12`: the “activity change, negative = inhibition” value is -3.43%.

In the case of `Nc1cc(OC(=O)c2ccc(F)cc2)nn1S(=O)(=O)c1ccccc1`, the “activity change, negative = inhibition” value was -8.44%.

For the compound `COc1ccc(C2C(C#N)=C(N)N(c3ccccc3)C3=C2C(=O)CCC3)cc1Cn1cc([N+](=O)[O-])cn1` (configuration not stated), the “activity change, negative = inhibition” value was -2.41%.

On to `COc1cc(/C=C2\SC(=S)N(NC(=O)c3ccccc3O)C2=O)ccc1O`, for which the “activity change, negative = inhibition” value was -2.04%.

For `Cc1ccn2c(CNCCn3cccn3)c(C(=O)N3CCCCCC3)nc2c1`, the “activity change, negative = inhibition” value is -3.76%.

For the origin of these results see PubChem BioAssay AID624273 (Broad Institute, 2012).
